The record followed here is the supplement of paper PMC11001985.

Unmarked numbers belong to inactive results.

UniProt P04075, sequence (P04075 whole entry): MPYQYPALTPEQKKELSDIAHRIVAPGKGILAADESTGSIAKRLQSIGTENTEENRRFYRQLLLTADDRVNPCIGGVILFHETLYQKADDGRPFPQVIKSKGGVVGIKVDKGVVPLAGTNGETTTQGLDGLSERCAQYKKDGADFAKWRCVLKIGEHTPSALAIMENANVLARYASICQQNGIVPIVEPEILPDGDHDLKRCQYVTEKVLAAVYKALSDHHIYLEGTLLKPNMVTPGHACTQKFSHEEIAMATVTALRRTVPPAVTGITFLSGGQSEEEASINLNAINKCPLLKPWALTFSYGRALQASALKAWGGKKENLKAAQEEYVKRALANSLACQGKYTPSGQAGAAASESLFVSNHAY
UniProt P48509, sequence (P48509 whole entry): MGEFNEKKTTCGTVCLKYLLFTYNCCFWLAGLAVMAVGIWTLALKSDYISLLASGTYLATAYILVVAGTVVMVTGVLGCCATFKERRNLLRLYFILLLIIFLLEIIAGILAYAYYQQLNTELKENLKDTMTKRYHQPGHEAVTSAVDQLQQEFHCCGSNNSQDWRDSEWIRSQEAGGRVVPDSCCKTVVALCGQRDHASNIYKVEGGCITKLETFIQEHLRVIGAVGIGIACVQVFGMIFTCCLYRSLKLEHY
UniProt P37802, sequence (P37802 whole entry): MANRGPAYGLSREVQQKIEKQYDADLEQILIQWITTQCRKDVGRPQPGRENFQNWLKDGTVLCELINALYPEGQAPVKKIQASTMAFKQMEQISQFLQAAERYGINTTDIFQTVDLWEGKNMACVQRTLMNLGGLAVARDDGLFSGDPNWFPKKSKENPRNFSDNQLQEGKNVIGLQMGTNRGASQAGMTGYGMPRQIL
UniProt Q7L592, sequence (Q7L592 whole entry): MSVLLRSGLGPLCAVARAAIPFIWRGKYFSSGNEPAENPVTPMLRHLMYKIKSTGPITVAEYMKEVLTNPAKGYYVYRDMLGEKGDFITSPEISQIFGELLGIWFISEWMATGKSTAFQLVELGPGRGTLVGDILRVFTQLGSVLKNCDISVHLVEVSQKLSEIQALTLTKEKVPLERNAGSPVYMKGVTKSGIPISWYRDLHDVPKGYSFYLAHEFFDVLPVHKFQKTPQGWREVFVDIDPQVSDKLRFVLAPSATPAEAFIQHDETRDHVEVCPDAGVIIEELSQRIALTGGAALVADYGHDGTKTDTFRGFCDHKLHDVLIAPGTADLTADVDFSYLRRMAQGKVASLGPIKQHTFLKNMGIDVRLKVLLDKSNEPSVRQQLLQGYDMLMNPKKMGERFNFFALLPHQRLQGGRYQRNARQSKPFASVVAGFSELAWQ
UniProt P21589, sequence (P21589 whole entry): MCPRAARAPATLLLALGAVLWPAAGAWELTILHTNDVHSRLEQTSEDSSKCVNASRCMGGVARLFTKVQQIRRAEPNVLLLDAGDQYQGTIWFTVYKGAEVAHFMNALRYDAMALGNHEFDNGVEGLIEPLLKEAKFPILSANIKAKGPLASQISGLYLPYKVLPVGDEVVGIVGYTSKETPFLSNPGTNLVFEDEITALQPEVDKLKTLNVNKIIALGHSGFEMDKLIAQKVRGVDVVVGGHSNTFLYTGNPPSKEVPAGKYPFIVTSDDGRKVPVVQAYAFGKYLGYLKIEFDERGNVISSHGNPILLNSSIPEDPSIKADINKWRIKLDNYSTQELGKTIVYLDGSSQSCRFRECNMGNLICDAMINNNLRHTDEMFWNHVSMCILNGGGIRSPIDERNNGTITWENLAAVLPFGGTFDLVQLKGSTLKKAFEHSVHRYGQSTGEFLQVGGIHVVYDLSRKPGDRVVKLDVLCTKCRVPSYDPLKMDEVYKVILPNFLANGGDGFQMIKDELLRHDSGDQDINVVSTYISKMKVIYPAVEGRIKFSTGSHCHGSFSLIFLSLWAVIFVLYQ
UniProt P15311, sequence (P15311 whole entry): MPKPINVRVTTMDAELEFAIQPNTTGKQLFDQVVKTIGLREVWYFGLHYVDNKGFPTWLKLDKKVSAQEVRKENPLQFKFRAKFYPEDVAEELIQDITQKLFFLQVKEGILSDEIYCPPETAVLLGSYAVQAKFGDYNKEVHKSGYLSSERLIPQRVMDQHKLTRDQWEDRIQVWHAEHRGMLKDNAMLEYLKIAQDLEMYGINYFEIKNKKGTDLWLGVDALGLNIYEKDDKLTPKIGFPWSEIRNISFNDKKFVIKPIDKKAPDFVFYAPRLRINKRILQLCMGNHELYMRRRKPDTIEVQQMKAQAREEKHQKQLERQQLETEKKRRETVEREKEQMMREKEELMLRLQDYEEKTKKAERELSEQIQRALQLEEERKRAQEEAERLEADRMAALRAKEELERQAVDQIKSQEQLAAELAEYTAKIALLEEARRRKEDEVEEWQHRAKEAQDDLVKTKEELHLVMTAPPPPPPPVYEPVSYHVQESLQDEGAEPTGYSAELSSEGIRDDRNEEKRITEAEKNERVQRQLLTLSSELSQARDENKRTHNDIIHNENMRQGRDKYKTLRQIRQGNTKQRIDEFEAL
UniProt O60462, sequence (O60462 whole entry): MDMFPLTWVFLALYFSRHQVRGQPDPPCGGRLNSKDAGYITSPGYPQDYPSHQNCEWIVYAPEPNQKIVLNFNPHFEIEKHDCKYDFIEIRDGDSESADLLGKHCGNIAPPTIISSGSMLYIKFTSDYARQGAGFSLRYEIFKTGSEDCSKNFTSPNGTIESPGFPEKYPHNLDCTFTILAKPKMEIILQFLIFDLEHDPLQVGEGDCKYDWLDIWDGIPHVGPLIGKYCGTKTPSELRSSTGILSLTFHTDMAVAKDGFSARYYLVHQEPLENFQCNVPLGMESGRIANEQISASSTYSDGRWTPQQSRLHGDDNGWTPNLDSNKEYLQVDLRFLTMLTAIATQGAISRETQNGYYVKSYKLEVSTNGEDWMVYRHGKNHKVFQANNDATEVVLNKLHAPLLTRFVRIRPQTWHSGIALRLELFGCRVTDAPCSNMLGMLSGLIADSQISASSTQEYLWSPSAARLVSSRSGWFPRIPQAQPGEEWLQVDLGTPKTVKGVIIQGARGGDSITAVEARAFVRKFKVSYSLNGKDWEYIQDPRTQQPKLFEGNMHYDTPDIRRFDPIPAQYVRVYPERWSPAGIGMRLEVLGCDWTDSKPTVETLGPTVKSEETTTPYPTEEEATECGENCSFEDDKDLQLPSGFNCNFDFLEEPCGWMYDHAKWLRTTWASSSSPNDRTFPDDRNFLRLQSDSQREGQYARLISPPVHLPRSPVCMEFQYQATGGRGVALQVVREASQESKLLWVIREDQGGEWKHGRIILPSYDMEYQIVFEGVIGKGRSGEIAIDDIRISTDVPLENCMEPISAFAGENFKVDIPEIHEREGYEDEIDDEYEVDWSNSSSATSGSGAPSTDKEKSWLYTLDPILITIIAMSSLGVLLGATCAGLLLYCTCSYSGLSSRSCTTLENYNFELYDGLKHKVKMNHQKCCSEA
UniProt Q8WUM4, sequence (Q8WUM4 whole entry): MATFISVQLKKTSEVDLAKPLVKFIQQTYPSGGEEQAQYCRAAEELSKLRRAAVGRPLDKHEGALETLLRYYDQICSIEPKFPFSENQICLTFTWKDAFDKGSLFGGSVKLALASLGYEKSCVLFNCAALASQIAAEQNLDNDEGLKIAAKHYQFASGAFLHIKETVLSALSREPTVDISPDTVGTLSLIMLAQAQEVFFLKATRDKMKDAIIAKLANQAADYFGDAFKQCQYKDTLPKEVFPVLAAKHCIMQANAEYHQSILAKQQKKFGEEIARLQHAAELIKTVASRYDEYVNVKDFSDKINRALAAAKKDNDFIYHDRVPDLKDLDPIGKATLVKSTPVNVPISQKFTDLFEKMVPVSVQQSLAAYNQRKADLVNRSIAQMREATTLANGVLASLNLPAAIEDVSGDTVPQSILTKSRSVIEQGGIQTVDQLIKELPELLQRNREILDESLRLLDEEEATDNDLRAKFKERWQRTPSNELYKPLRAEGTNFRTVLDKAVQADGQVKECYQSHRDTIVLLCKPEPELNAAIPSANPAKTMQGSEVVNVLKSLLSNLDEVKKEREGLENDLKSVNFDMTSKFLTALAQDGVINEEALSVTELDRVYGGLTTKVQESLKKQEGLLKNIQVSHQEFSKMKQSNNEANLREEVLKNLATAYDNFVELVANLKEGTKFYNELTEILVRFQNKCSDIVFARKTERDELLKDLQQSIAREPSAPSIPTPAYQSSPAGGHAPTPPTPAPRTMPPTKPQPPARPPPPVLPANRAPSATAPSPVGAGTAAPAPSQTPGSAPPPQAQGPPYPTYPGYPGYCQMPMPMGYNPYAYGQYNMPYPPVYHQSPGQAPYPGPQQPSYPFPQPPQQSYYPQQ
UniProt Q9NX63, sequence (Q9NX63 whole entry): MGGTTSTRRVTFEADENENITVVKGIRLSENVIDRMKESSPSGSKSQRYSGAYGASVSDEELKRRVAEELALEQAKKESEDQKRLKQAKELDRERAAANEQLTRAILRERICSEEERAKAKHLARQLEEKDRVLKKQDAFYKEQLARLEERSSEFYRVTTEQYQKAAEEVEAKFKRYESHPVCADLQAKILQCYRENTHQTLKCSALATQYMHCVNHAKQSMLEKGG
UniProt O14818, sequence (O14818 whole entry): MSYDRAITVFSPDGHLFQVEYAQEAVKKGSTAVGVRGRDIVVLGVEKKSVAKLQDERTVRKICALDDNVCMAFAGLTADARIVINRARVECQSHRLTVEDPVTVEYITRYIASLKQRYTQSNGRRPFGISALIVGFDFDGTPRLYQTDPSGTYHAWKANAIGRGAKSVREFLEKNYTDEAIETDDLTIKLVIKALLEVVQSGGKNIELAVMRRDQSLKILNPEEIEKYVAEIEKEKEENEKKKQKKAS
UniProt P25788, sequence (P25788 whole entry): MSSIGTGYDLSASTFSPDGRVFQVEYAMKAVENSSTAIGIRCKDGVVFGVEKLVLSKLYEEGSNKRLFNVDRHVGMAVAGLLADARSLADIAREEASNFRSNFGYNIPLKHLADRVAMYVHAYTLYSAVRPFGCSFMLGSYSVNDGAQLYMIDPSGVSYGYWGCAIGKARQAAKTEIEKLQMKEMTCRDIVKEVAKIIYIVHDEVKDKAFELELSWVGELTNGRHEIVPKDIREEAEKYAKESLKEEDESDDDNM

Compound in this test: C#CCNC(=O)CCSSCCC(=O)NCCc1ccc(C=O)c(C=O)c1
Briefly: lysine labeling ratio R10:1 (500 µM / 50 µM probe), SILAC-ABPP in living cells; higher = lower intrinsic lysine reactivity toward the probe, active = 2 or less. The settings on record: HeLa; probe concentrations 500 vs 50 µM. In outline:
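For each lysine, R is the median over forward and reverse replicates of the filtered median MS1 peptide ratio of high probe to low probe. The probe, an alkyne-tagged, disulfide-linked lysine probe, was given at 500 µM or 50 µM to living SILAC light and heavy HeLa cells in PBS at room temperature, with label swaps. Values are capped at 20.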
Turning to “CLTC (lysine site: K1501) (UniProt Q00610)”, the “lysine labeling ratio R10:1” value is 2.77. With “CD151 (lysine site: K127) (UniProt P48509)” the figure was 2.31; with UniProt P61353 (lysine site: K98), 1.21 (active); with “TGFBR3 (lysine site: K686) (UniProt Q03167)”, 1.81 (active).

As to “ITGB1 (lysine site: K90) (UniProt P05556)”, the “lysine labeling ratio R10:1” value is 3.53.

Turning to “ARPC2 (lysine site: K186) (UniProt O15144)”, the “lysine labeling ratio R10:1” value is 1.46 (active). With “PSMA7 (lysine site: K28) (UniProt O14818)” the figure was 2.85; with “MYH9 (lysine site: K1459) (UniProt P35579)”, 1.3 (active); with “EZR (lysine site: K344) (UniProt P15311)”, 7.1.

Turning to “SLC25A13 (lysine site: K235) (UniProt Q9UJS0)”, the “lysine labeling ratio R10:1” value was 2.23. With “PNN (lysine site: K202) (UniProt Q9H307)” the figure was 3; with “MAP4 (lysine site: K946) (UniProt P27816)”, 1.95 (active). With “ALDOA (lysine site: K13) (UniProt P04075)” the figure was 8.82; with “ALDOA (lysine site: K14) (UniProt P04075)”, 5.1; with “PSMA3 (lysine site: K65) (UniProt P25788)”, 1.97 (active).

For “TLN1 (lysine site: K1332) (UniProt Q9Y490)”, the “lysine labeling ratio R10:1” value was 5.83. With “FLOT1 (lysine site: K184) (UniProt O75955)” the figure was 1.83 (active); with “LAMB1 (lysine site: K1746) (UniProt P07942)”, 3.26. To “CHCHD3 (lysine site: K89) (UniProt Q9NX63)” belongs 0.99 (active); to UniProt P61981 (lysine site: K10), 4.23. To “PLOD2 (lysine site: K89) (UniProt O00469)” belongs 1.37 (active); to “TKT (lysine site: K352) (UniProt P29401)”, 6; to UniProt P21589 (lysine site: K471), 1.6 (active). As for “KPNB1 (lysine site: K211) (UniProt Q14974)”, the “lysine labeling ratio R10:1” value is 2.19. As to “SERPINH1 (lysine site: K334) (UniProt P50454)”, the “lysine labeling ratio R10:1” value is 2.28. With “ITGA6 (lysine site: K127) (UniProt P23229)” the figure was 1.74 (active); with “GPC1 (lysine site: K383) (UniProt P35052)”, 1.73 (active); with “PDCD6IP (lysine site: K303) (UniProt Q8WUM4)”, 2.47. With “CD9 (lysine site: K131) (UniProt P21926)” the figure was 7.57.

Regarding “PLS3 (lysine site: K315) (UniProt P13797)”, the “lysine labeling ratio R10:1” value is 1.71 (active).

Consider “COPA (lysine site: K607) (UniProt P53621)”, for which the “lysine labeling ratio R10:1” value was 1.94 (active). In the case of UniProt O95980 (lysine site: K747), the “lysine labeling ratio R10:1” value was 1.22 (active).

For the target “SLC44A1 (lysine site: K75) (UniProt Q8WWI5)”, the “lysine labeling ratio R10:1” value was 2.45. For “TAGLN2 (lysine site: K156) (UniProt P37802)”, the “lysine labeling ratio R10:1” value was 1.43 (active). With UniProt O95490 (lysine site: K494) the figure was 1.07 (active); with “FOLR1 (lysine site: K97) (UniProt P15328)”, 4.12; with UniProt O60462 (lysine site: K499), 1.47 (active).

Regarding “DDX3X (lysine site: K118) (UniProt O00571)”, the “lysine labeling ratio R10:1” value is 4.1. With “PLXNA1 (lysine site: K1084) (UniProt Q9UIW2)” the figure was 2.49; with UniProt Q7L592 (lysine site: K72), 0.87 (active).
